Experimental data taken from PubChem BioAssay (NCI).
About 79,000 compounds went through this panel and 15% of them were active in at least one assay; those are over-represented in the sample as a whole. A number with no mark means an inactive call. The source made the active and inactive calls. No stated cut-off is given here; in the data, active means growth inhibition above about 70%; inactive means the rest.

Tests used:
[1] = NCI Yeast Anticancer Drug Screen. Data for the rad52 strain (AID 147);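 further: 0% = growth of vehicle-treated control cultures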; settings: S. cerevisiae rad52 mutant growth inhibition, active compounds read high
In short: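 Yeast strain carrying a DNA damage repair alteration was exposed to test compounds. Growth inhibition was measured relative to vehicle-treated controls.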

[2] = NCI Yeast Anticancer Drug Screen. Data for the wt1 strain (AID 149);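 further: 0% = growth of vehicle-treated wt1 cultures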; settings: S. cerevisiae wt1 strain (SPY 50644) growth inhibition, active compounds read high
In short: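 wt1 strain grown with compound or vehicle; inhibition taken from the growth difference.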

[3] = NCI Yeast Anticancer Drug Screen. Data for the rad50EPP+ strain (AID 151);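 further: 0% = growth of vehicle-treated control cultures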; settings: S. cerevisiae rad50 mutant strain, active compounds read high
In short: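 Yeast strain carrying rad50 alteration (rad50EPP+) exposed to compounds; growth inhibition measured relative to vehicle-treated controls.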

[4] = NCI Yeast Anticancer Drug Screen. Data for the mgt1 strain (AID 153); settings: S. cerevisiae mgt1 mutant growth inhibition, active compounds read high
In short: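 Yeast mgt1 strain (DNA repair/cell-cycle alteration panel) exposed to compounds; growth inhibition measured relative to vehicle-treated controls.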

[5] = NCI Yeast Anticancer Drug Screen. Data for the rad50 strain (AID 155);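 further: 0% = growth of vehicle-only cultures of the same strain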; settings: S. cerevisiae rad50 strain growth inhibition, active compounds read high
In short: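 DNA repair mutant yeast, compound exposure, growth read-out; inhibition is taken relative to vehicle.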

[6] = NCI Yeast Anticancer Drug Screen. Data for the mec2-1 strain (AID 157); settings: S. cerevisiae mec2-1 strain, active compounds read high
In short: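 mec2-1 yeast strain, carrying an alteration in DNA damage repair or cell cycle control, was exposed to compounds; growth inhibition was measured relative to vehicle-treated controls.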

[7] = NCI Yeast Anticancer Drug Screen. Data for the rad14 strain (AID 159);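 further: 0% = growth of vehicle-treated control cultures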; settings: S. cerevisiae rad14 strain growth inhibition, active compounds read high
In short: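 DNA repair-defective yeast, compound-exposed; % growth inhibition derived by comparison with vehicle-treated controls.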

[8] = NCI Yeast Anticancer Drug Screen. Data for the sgs1 mgt1 strain (AID 161);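 further: 0% = growth of cultures given vehicle only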; settings: S. cerevisiae sgs1 mgt1 strain, active compounds read high
In short: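 Percent growth inhibition was derived by comparing compound-exposed mutant yeast with vehicle-exposed cultures. The strain carries alterations in DNA damage repair.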

[9] = NCI Yeast Anticancer Drug Screen. Data for the CLN2oe strain (AID 163);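 further: 0% = growth of vehicle-only control cultures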; settings: S. cerevisiae CLN2oe strain, active compounds read high
In short: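 Yeast cells carrying a defined cell-cycle control alteration were exposed to test compounds. Growth inhibition was scored against vehicle-treated control cultures.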

[10] = NCI Yeast Anticancer Drug Screen. Data for the cln2 rad14 strain (AID 165);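 further: 0% = growth equal to vehicle treated cultures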; settings: S. cerevisiae cln2 rad14 strain, active compounds read high
In short: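 Yeast carrying cln2 and rad14 alterations (cell cycle control and DNA damage repair) were exposed to compounds. Growth inhibition was measured against vehicle-treated controls.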

[11] = NCI Yeast Anticancer Drug Screen. Data for the bub3 strain (AID 167); settings: S. cerevisiae bub3 mutant strain, active compounds read high
In short: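 In this screen, a yeast mutant lacking normal mitotic checkpoint function is challenged with compound. Relative growth versus vehicle gives the inhibition value.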

[12] = NCI Yeast Anticancer Drug Screen. Data for the wt2 strain (AID 169);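 further: 0% = growth of vehicle-treated yeast cultures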; settings: S. cerevisiae wt2 strain growth inhibition, active compounds read high
In short: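 Yeast cells were exposed to test compounds, and growth inhibition was measured relative to vehicle-treated controls.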

[13] = NCI Yeast Anticancer Drug Screen. Data for the mlh1 strain (AID 171);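 further: 0% = growth of vehicle-treated control cultures of the same strain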; settings: S. cerevisiae mlh1 strain growth inhibition, active compounds read high
In short: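 Yeast carrying a defined genetic alteration in DNA damage repair or cell cycle control were exposed to test compounds. Growth inhibition was measured relative to vehicle-treated controls.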

[14] = NCI Yeast Anticancer Drug Screen. Data for the sgs1 strain (AID 173);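 further: 0% = growth of vehicle-only control cultures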; settings: S. cerevisiae sgs1 mutant, active compounds read high
In short: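 Yeast mutant strains carrying defined defects in DNA damage repair or cell cycle control were exposed to test compounds. Growth inhibition was scored against vehicle-treated controls.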

[15] = NCI Yeast Anticancer Drug Screen. Data for the mlh1 rad18 strain (AID 175); settings: S. cerevisiae mlh1 rad18 strain growth inhibition, active compounds read high
In short: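 Growth inhibition of the yeast strain was measured after compound exposure and expressed relative to vehicle-treated controls. The strain carries defined defects in DNA damage repair.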

[16] = NCI Yeast Anticancer Drug Screen. Data for the rad18 strain (AID 177); settings: S. cerevisiae rad18 mutant growth inhibition, active compounds read high
In short: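 Yeast carrying a defined DNA damage repair alteration were exposed to compounds. Growth inhibition was expressed relative to vehicle-treated controls.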

[17] = at 5.0 µM (retest, dose inferred, filed as 0.5)
[18] = at 50.0 µM (retest, dose inferred, filed as 5.0)

Q: With `N#CSCC1COc2ccccc2O1` (stereo not drawn) as the molecule, how does the growth inhibition ([1]; at 1.2 µM) read?
A: Its growth inhibition is -43%.

Q: And the growth inhibition ([1]; at 3.7 µM)?
A: The growth inhibition was -47%.

Q: And the growth inhibition ([1]; at 11.0 µM)?
A: Its growth inhibition is -26%.

Q: What about the growth inhibition ([1]; at 33.0 µM) of the same molecule?
A: The growth inhibition was 72% (active).

Q: And the growth inhibition ([1]; at 100.0 µM)?
A: Its growth inhibition is 98% (active).

Q: What about the growth inhibition ([2]; at 1.2 µM) of the same molecule?
A: The growth inhibition was -49%.

Q: What about the growth inhibition ([2]; at 3.7 µM) of the same molecule?
A: The growth inhibition was -49%.

Q: And the growth inhibition ([2]; at 11.0 µM)?
A: Its growth inhibition is -28%.

Q: And the growth inhibition ([2]; at 33.0 µM)?
A: Its growth inhibition is 54%.

Q: What about the growth inhibition ([2]; at 100.0 µM) of the same molecule?
A: The growth inhibition was 97% (active).

Q: And the growth inhibition ([3]; at 1.2 µM)?
A: Its growth inhibition is -28%.

Q: What about the growth inhibition ([3]; at 3.7 µM) of the same molecule?
A: Its growth inhibition is -18%.

Q: What about the growth inhibition ([3]; at 11.0 µM) of the same molecule?
A: Its growth inhibition is -5%.

Q: What about the growth inhibition ([3]; at 33.0 µM) of the same molecule?
A: The growth inhibition was 83% (active).

Q: What about the growth inhibition ([3]; at 100.0 µM) of the same molecule?
A: The growth inhibition was 97% (active).

Q: And the growth inhibition ([4]; at 1.2 µM)?
A: Its growth inhibition is -25%.

Q: What about the growth inhibition ([4]; at 3.7 µM) of the same molecule?
A: Its growth inhibition is -23%.

Q: And the growth inhibition ([4]; at 11.0 µM)?
A: The growth inhibition was -9%.

Q: And the growth inhibition ([4]; at 33.0 µM)?
A: Its growth inhibition is 68%.

Q: What about the growth inhibition ([4]; at 100.0 µM) of the same molecule?
A: Its growth inhibition is 97% (active).

Q: And the growth inhibition ([5]; at 1.2 µM)?
A: The growth inhibition was -1%.

Q: What about the growth inhibition ([5]; at 3.7 µM) of the same molecule?
A: Its growth inhibition is 1%.

Q: What about the growth inhibition [5, 17] of the same molecule?
A: The growth inhibition was -5%.

Q: What about the growth inhibition ([5]; at 11.0 µM) of the same molecule?
A: Its growth inhibition is 8%.

Q: And the growth inhibition ([5]; at 33.0 µM)?
A: Its growth inhibition is 86% (active).

Q: And the growth inhibition [5, 18]?
A: The growth inhibition was 89% (active).

Q: What about the growth inhibition ([5]; at 50.0 µM) of the same molecule?
A: The growth inhibition was 88.4% (active).

Q: What about the growth inhibition ([5]; at 100.0 µM) of the same molecule?
A: Its growth inhibition is 98% (active).

Q: What about the growth inhibition ([6]; at 1.2 µM) of the same molecule?
A: The growth inhibition was -21%.

Q: And the growth inhibition ([6]; at 3.7 µM)?
A: Its growth inhibition is -33%.

Q: And the growth inhibition [6, 17]?
A: The growth inhibition was -27%.

Q: What about the growth inhibition ([6]; at 11.0 µM) of the same molecule?
A: The growth inhibition was -5%.

Q: What about the growth inhibition ([6]; at 33.0 µM) of the same molecule?
A: The growth inhibition was 87% (active).

Q: And the growth inhibition [6, 18]?
A: Its growth inhibition is 91% (active).

Q: And the growth inhibition ([6]; at 50.0 µM)?
A: The growth inhibition was 90.8% (active).

Q: What about the growth inhibition ([6]; at 100.0 µM) of the same molecule?
A: The growth inhibition was 97% (active).

Q: And the growth inhibition ([7]; at 1.2 µM)?
A: Its growth inhibition is -20%.

Q: What about the growth inhibition ([7]; at 3.7 µM) of the same molecule?
A: Its growth inhibition is -12%.

Q: What about the growth inhibition ([7]; at 11.0 µM) of the same molecule?
A: The growth inhibition was -16%.

Q: What about the growth inhibition ([7]; at 33.0 µM) of the same molecule?
A: Its growth inhibition is 20%.

Q: And the growth inhibition ([7]; at 100.0 µM)?
A: Its growth inhibition is 98% (active).

Q: And the growth inhibition [8, 17]?
A: The growth inhibition was -25%.

Q: What about the growth inhibition [8, 18] of the same molecule?
A: Its growth inhibition is 26%.

Q: And the growth inhibition ([8]; at 50.0 µM)?
A: The growth inhibition was 90.6% (active).

Q: What about the growth inhibition ([9]; at 1.2 µM) of the same molecule?
A: The growth inhibition was -11%.

Q: And the growth inhibition ([9]; at 3.7 µM)?
A: The growth inhibition was -14%.

Q: And the growth inhibition ([9]; at 11.0 µM)?
A: Its growth inhibition is -14%.

Q: And the growth inhibition ([9]; at 33.0 µM)?
A: The growth inhibition was 70% (active).

Q: What about the growth inhibition ([9]; at 100.0 µM) of the same molecule?
A: The growth inhibition was 98% (active).

Q: And the growth inhibition [10, 17]?
A: The growth inhibition was -6%.

Q: What about the growth inhibition [10, 18] of the same molecule?
A: Its growth inhibition is 85% (active).

Q: What about the growth inhibition ([10]; at 50.0 µM) of the same molecule?
A: Its growth inhibition is 85.3% (active).

Q: And the growth inhibition ([11]; at 1.2 µM)?
A: Its growth inhibition is -33%.

Q: And the growth inhibition ([11]; at 3.7 µM)?
A: The growth inhibition was -11%.

Q: And the growth inhibition [11, 17]?
A: The growth inhibition was 8%.

Q: And the growth inhibition ([11]; at 11.0 µM)?
A: Its growth inhibition is -16%.

Q: And the growth inhibition ([11]; at 33.0 µM)?
A: The growth inhibition was 87% (active).

Q: What about the growth inhibition [11, 18] of the same molecule?
A: The growth inhibition was 94% (active).

Q: And the growth inhibition ([11]; at 50.0 µM)?
A: The growth inhibition was 90.9% (active).

Q: What about the growth inhibition ([11]; at 100.0 µM) of the same molecule?
A: The growth inhibition was 98% (active).

Q: And the growth inhibition ([12]; at 1.2 µM)?
A: Its growth inhibition is -50%.

Q: What about the growth inhibition ([12]; at 3.7 µM) of the same molecule?
A: Its growth inhibition is -51%.

Q: And the growth inhibition ([12]; at 11.0 µM)?
A: The growth inhibition was -24%.

Q: What about the growth inhibition ([12]; at 33.0 µM) of the same molecule?
A: Its growth inhibition is 58%.

Q: What about the growth inhibition ([12]; at 100.0 µM) of the same molecule?
A: Its growth inhibition is 96% (active).

Q: And the growth inhibition ([13]; at 1.2 µM)?
A: Its growth inhibition is -51%.

Q: What about the growth inhibition ([13]; at 3.7 µM) of the same molecule?
A: The growth inhibition was -37%.

Q: And the growth inhibition ([13]; at 11.0 µM)?
A: The growth inhibition was -27%.

Q: And the growth inhibition ([13]; at 33.0 µM)?
A: The growth inhibition was 77% (active).

Q: And the growth inhibition ([13]; at 100.0 µM)?
A: Its growth inhibition is 97% (active).

Q: And the growth inhibition ([14]; at 1.2 µM)?
A: The growth inhibition was -46%.

Q: What about the growth inhibition ([14]; at 3.7 µM) of the same molecule?
A: The growth inhibition was -42%.

Q: And the growth inhibition ([14]; at 11.0 µM)?
A: Its growth inhibition is -8%.

Q: What about the growth inhibition ([14]; at 33.0 µM) of the same molecule?
A: The growth inhibition was 73% (active).

Q: And the growth inhibition ([14]; at 100.0 µM)?
A: The growth inhibition was 97% (active).

Q: What about the growth inhibition [15, 17] of the same molecule?
A: Its growth inhibition is 5%.

Q: What about the growth inhibition [15, 18] of the same molecule?
A: The growth inhibition was 94% (active).

Q: What about the growth inhibition ([15]; at 50.0 µM) of the same molecule?
A: Its growth inhibition is 88.2% (active).

Q: And the growth inhibition ([16]; at 1.2 µM)?
A: Its growth inhibition is -21%.

Q: What about the growth inhibition ([16]; at 3.7 µM) of the same molecule?
A: The growth inhibition was -22%.

Q: And the growth inhibition ([16]; at 11.0 µM)?
A: The growth inhibition was 17%.

Q: And the growth inhibition ([16]; at 33.0 µM)?
A: Its growth inhibition is 91% (active).

Q: And the growth inhibition ([16]; at 100.0 µM)?
A: The growth inhibition was 98% (active).
